Assay outcomes: PubChem BioAssay, National Center for Advancing Translational Sciences (NCATS)
An excerpt weighted towards active compounds, which were near 1.7% of everything screened.
15-hLO-2 inh: blocks human 15-lipoxygenase 2 activity. 110,000 tested, 0.56% active. purified 15hLO-2, xylenol orange hydroperoxide absorbance. Potency, µM (doses to about 57.1 µM), for inactives: top-dose activity change, negative = inhibition, most hits filed as inhibitors. O15296; note: % is set by controls: 0 for no effect and ±100 for the full control effect; nearly all actives have a fitted effect of over 60% in size
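Read-out: hydroperoxide product oxidises ferrous iron, measured as xylenol orange complex via the 573-to-405 nm absorbance ratio after 30 min. Reaction: 50 nM enzyme, 15 min compound preincubation, 45 uM arachidonic acid, 90 min RT, Hepes pH 7.5 with Triton X-100.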
Casp1 inh: allosteric or competitive inhibitors of human caspase-1. Caspase-1 enzyme, Ac-WEHD-AFC fluorogenic rate. Potency, µM (titrated, usually from 57.5 µM), inactives show top-dose activity change, negative = inhibition, hits mostly inhibitors. AID 900. 75,000 tested, 0.03% active. P29466;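 note: plate controls were vehicle for no effect and no substrate for full effect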
Target sequence (P29466 120-297 limits assumed): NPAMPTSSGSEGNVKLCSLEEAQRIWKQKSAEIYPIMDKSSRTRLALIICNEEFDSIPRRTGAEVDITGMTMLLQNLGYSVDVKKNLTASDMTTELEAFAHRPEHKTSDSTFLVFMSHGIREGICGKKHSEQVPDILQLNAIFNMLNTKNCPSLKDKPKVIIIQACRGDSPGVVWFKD
Target sequence (P29466 317-404 limits assumed): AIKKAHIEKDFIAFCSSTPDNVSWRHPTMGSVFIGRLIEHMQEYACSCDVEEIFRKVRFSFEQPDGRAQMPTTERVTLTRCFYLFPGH
15-hLO inh: 15-hLO (ALOX15) enzyme inhibition; P16050; Potency, µM (titrated, usually from 57.1 µM), for the others: top-dose activity change, negative = inhibition, usual class: inhibitors; 74,000 tested, 1.4% active; AID 887; purified 15hLO-1, xylenol orange hydroperoxide absorbance; note: % is set by controls: 0 for no effect and ±100 for the full control effect; nearly all actives have a fitted effect of over 55% in size
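Quantitative HTS in 25 mM Hepes pH 7.5 containing 0.01% Triton X-100: human 15hLO-1 at 40 nM, arachidonic acid at 50 uM, 6 min turnover. Product quantified via ferrous oxidation/xylenol orange, 573:405 nm absorbance ratio.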
Casp7 inh: allosteric or competitive inhibitors of human caspase-7; P55210; recombinant caspase-7, Ac-DEVD-AFC fluorescence rate; Potency, µM (highest dose often 57.5 µM), without a hit: at the top dose activity change, negative = inhibition, actives largely listed as inhibitors; 75,000 tested, 0.02% active; AID 889; active = well fitted inhibition curve with a large enough effect in the main read-out, with a control signal flat, not every such curve was filed as active; inconclusive = small, poorly fitted or top-dose-only effect, or a change in a side signal; note: % of control where 0% means no effect
Target sequence (P55210 24-198 limits assumed): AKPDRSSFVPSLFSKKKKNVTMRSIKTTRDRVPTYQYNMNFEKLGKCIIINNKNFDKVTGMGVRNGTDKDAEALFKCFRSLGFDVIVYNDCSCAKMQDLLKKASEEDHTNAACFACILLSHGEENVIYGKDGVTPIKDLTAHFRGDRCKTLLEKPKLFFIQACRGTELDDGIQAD
Target sequence (P55210 207-303 limits assumed): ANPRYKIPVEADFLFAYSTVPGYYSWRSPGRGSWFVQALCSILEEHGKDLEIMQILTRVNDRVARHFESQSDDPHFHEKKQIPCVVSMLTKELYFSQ
ERK AVP block: inhibitors of vasopressin-stimulated ERK signaling pathway; HEK293-V1b, vasopressin-stimulated pERK AlphaScreen; Potency, µM (top dose mostly 57.5 µM), for the others: at the top dose activity, negative = inhibition, hits mostly inhibitors; 72,000 tested, 0.99% active; note: % is set by controls: 0 for no effect and ±100 for the full control effect; nearly all actives have a fitted effect of over 55% in size
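HEK293 cells stably expressing V1b receptor, seeded overnight in 1% FBS, were treated with compounds for 30 min at 37C, then stimulated 5 min with 25 nM vasopressin; phospho-ERK read by AlphaScreen SureFire after lysis.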
* hit, by the source's call; u = inconclusive; x = not tested or not shown; [ ] = dose if it differs, or a comment. Unless noted, calls come from the whole dose curve; as a rule, active = well fitted curve in the direction sought with a large enough effect; inconclusive = small, poorly fitted or top-dose-only effect, or another doubt; inactive = no such curve, though single readings can be large; an effect the other way counts as inactive or inconclusive. Potency is the fitted concentration of half-maximal effect.

SMILES	15-hLO-2 inh	Casp1 inh	15-hLO inh	Casp7 inh	ERK AVP block
C=CCOC(=O)C(C(=O)CC)C(NC(=O)OC)c1ccc(F)cc1 (stereo unspecified)	x	-1.1%[11.5 µM]	1.1%[11.4 µM]	-1.0%[11.5 µM]	5.4%[11.5 µM]
COc1ccccc1CNc1ncncc1-c1ccc(N(C)C)cc1	16.3%	-2.5%	-15.6%	-5.6%	u
Cc1ccc(C(=O)c2cn[nH]c2-c2cc(Cl)ccc2O)cc1	-10.4%	-0.7%	20µM*	-0.6%	-17.5%
CCOc1ccc(C2C(C#N)=C(N)SC(N)=C2C#N)c(OCC)c1	-20.8%[11.4 µM]	-5.6%	10µM*	-6.0%	u
c1ccc2c(c1)CCN(c1nc3cc4c(cc3s1)OCCO4)C2	-25.7%	-2.9%	3.98µM*	-28.3%	9.5%
CC(C)Cn1c(N)c(C(=O)CSc2ccc3c(c2)OCCO3)c(=O)n(C)c1=O	1.2%	0.1%	-12.6%	-3.9%	2µM*
Cc1c(C(=O)OCC2CCCO2)[nH]c2c1C(=O)CC(c1ccc(N(C)C)cc1)C2 (stereo unspecified)	-3.3%	0.3%	-4.6%	-5.1%	25.1µM*
COc1ccc(S(=O)(=O)N(C(C)=O)c2ccc3oc(=O)sc3c2)cc1	-23.3%	-2.7%	5.01µM*	-0.6%	1.6%
CCc1nc2scc(-c3ccccc3)c2c(=O)n1N	-7.8%	2.2%	20µM*	-3.6%	u
CC(=O)/C(=C\c1ccccc1)CC(=O)O	4.8%	-2.6%	-3.1%	1.5%	-2.2%
COc1ccc(NC(=O)N2CCCC3(CCNCC3)C2)cc1	10.3%	-3.2%	-14.6%	-2.4%	6.0%
OCCN[C@@H]1c2cc(Cl)ccc2-c2c(Cl)cc(Cl)cc21	-12.4%[11.4 µM]	-1.8%[11.5 µM]	-11.7%[11.4 µM]	-0.5%[11.5 µM]	-2.5%[11.5 µM]
Cc1cccc(CNc2nc(-c3ccccc3CN(C)C)nc3ccccc23)c1	45.0%	-1.1%	-0.6%	2.7%	22.3%
O=C(NCCc1ccccc1)C(=O)NC1CCCCC1	-0.8%	x	x	x	x
CC(C)c1ccc2c(c1)CC[C@H]1[C@@](C)(CN)CCC[C@@]21C	2.5%[11.4 µM]	1.3%[11.5 µM]	13.1%[11.4 µM]	-1.4%[11.5 µM]	14.9%[11.5 µM]
CC(=O)OCC1OC(c2ccc3c(c2)OCO3)C=CC1OC(C)=O (stereo unspecified)	x	3.0%[11.5 µM]	6.0%[11.4 µM]	1.5%[11.5 µM]	5.6%[11.5 µM]
CC1=C(C(=O)c2ccccc2)C(c2cn(-c3ccccc3)nc2-c2ccc(Cl)cc2)NC(=S)N1 (stereo unspecified)	7.94µM*	x	x	x	x
CCOC(=O)N1CCN(c2nc(-c3ccc(Cl)cc3)cs2)CC1	21.0%	-4.0%	-17.5%	-2.2%	x
O=C(NCc1ccco1)c1cc2ccccc2o1	4.1%	-3.2%	20µM*	-1.1%	-1.4%
CN(C)c1ncc2nc(-c3cc(F)cc(F)c3)c(=O)n(Cc3cccs3)c2n1	5.8%	0.5%	7.94µM*	2.5%	12.9%
Cc1ccc2c(c1)-c1c(ssc1=S)C(C)(C)N2C(=O)CSc1nncn1C	u	-0.9%	15.8µM*	0.6%	-11.4%
COC(=O)N1[C@H](C)C=C[C@]1(Cc1ccccc1)C(=O)NCc1ccc(N(C)C)cc1	14.6%	1.6%	20µM*	-0.4%	-7.7%
Nc1ncnc2c1ncn2C[C@@H](O)C(=O)O	-3.7%[11.4 µM]	-2.1%[11.5 µM]	5.1%[11.4 µM]	1.8%[11.5 µM]	-12.1%[11.5 µM]
CC(=O)c1c(C)[nH]c(C(=O)OCc2nnc(-c3ccccc3)o2)c1C	-3.4%	-2.9%	13.6%	-0.4%	25.1µM*
Cc1nc(NCc2ccccc2)c2nc(-c3ccccc3)n(CCN3CCOCC3)c2n1	39.5%	0.9%	20µM*	-2.5%	8.9%
SMILES	15-hLO-2 inh	Casp1 inh	15-hLO inh	Casp7 inh	ERK AVP block
Cn1cc(C(=O)c2ccc(F)cc2)cc1-c1nc2ccccc2n1C	0.3%	-1.0%	-5.0%	0.2%	25.1µM*
COC(=O)c1ccc(NC(=O)c2ccc(CN3CCOCC3)cc2)cc1	6.6%	0.4%	1.1%	-1.1%	u
O=C(Nc1nc(-c2ccc(S(=O)(=O)N3CCOCC3)cc2)cs1)c1ccccc1	1.1%	x	x	x	x
O=C(O)CCN1Cc2ccccc2C1=O	-11.4%	-4.5%	20µM*	-23.1%	1.8%
CC(=O)c1ccc(C2C=CC(Oc3ccc(-c4ccccc4)cc3)C(CO)O2)cc1 (stereo unspecified)	x	-1.6%[11.5 µM]	-2.1%[11.4 µM]	-5.5%[11.5 µM]	9.0%[11.5 µM]
COc1cc([C@@H](O)CO)ccc1OS(=O)(=O)O	-10.1%	5.2%	9.2%	0.9%	-14.7%
CCOC(=O)c1ccc(NC(=O)c2ccc(C)c(S(=O)(=O)N3CCOCC3)c2)cc1	3.3%	-2.7%	-17.1%[11.4 µM]	-0.8%	3.16µM*
NC(=O)NC(=O)[C@H]1CCCC[C@@H]1C(=O)O	-1.4%[11.4 µM]	0.5%[11.5 µM]	4.7%[11.4 µM]	1.6%[11.5 µM]	13.2%[11.5 µM]
COc1ccc(S(=O)(=O)N2c3ccc(Cl)cc3[C@](O)(c3ccccc3Cl)[C@@H]2C(=O)N2CCC[C@H]2C(N)=O)cc1OC	19.1%	6.2%	15.8µM*	0.8%	3.98µM*
CCOC(=O)C1=C(CSc2nc(-c3ccncc3)ccc2C#N)OC(N)=C(C#N)C1c1ccc(OC)cc1 (stereo unspecified)	26.2%	x	x	x	x
CCCCNc1nc(C)nc2c1nc(-c1ccccc1)n2CCN1CCCCC1	31.0%	-1.5%	12.6µM*	0.5%	-28.0%
NS(=O)(=O)c1cc(C(=O)O)c(O)c2ccccc12	-14.6%[11.4 µM]	-0.4%[11.5 µM]	5.7%[11.4 µM]	1.0%[11.5 µM]	-8.5%[11.5 µM]
Cc1onc(-c2ccccc2)c1C(=O)Nc1nnc(COc2ccc(Cl)cc2)s1	2.4%[2.29 µM]	-3.9%	7.94µM*	-11.7%	-22.8%
Cc1ccccc1-c1ccc2ncnc(NCc3cccs3)c2c1	37.7%	u	32.3%	15.8µM*	u
COC(=O)C1C(=O)C2=C(CC1C)NC(C)=C(C(=O)OC1CCCCC1)C2c1ccc(N(C)C)cc1 (stereo unspecified)	x	u	15.8µM*	-27.2%	-19.4%
O=C(Nc1ccc2c(c1)OCCO2)c1ccc(Br)c(S(=O)(=O)N2CCOCC2)c1	-2.0%	-4.1%	-3.2%[11.4 µM]	-2.6%	7.94µM*
CCOC(=O)c1ccc(NC(=O)CCc2nc(-c3ccccc3)no2)cc1	1.4%	-3.4%	-18.0%	-4.3%	15.8µM*
CC1Cc2ccccc2N1C(=O)c1cccnc1 (stereo unspecified)	-0.2%	-2.0%	3.2%	3.7%	-5.1%
NCCCCCCN	4.6%	-3.1%	0.2%	0.1%	11.3%
CCOc1ccc(-c2nc(C#N)c(N3CCN(Cc4ccccc4)CC3)o2)cc1	28.1%	0.4%	1.2%	-1.6%	15.8µM*
COc1ccccc1/C=C/C=N/N1CCN(c2ccccn2)CC1	-0.7%	x	x	x	x
Cc1cccc(C)c1-n1c(C)cc(/C=N/NC(N)=S)c1C	20µM*	x	x	x	x
Cc1cc(C(=O)CSc2nnc(-c3cccs3)o2)c(C)n1-c1ccccc1	-15.8%	-8.4%	20µM*	-10.4%	10.4%
Cc1ccc(C)c(N2CCN(C(=O)c3ccc4nc(-c5ccco5)c(-c5ccco5)nc4c3)CC2)c1	-19.1%	x	x	x	x
Cn1c(C(=O)N2CCCC(C(=O)NCCc3ccccc3)C2)cc2sccc21 (stereo unspecified)	-6.3%	-2.8%	-2.5%	-2.7%	u
O=C(COc1ccccc1)Nn1cnc2ccccc21	-22.4%	3.2%	12.6µM*	9.2%	16.0%
OC(COc1ccc(Cl)c2ccccc12)CN1CCN(c2ccccn2)CC1 (stereo unspecified)	8.3%	-3.7%	u	-7.1%	20µM*
COc1cc2ncnc(Nc3cccc(Br)c3)c2cc1OC	47.7%	0.2%	1.4%[25.6 µM]	-1.9%	-12.2%
